In PubChem BioAssay:
The source made the active and inactive calls.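 How the source made its calls, unless noted: active means inhibition of the reporter signal at or above 50%; inactive means inhibition below 50%.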

Key:
[1] = inhibitors of TNFa-induced NFkB p65 translocation, primary screen, imaging, HUVEC, MLSMR starter and 10KST1 sets (AID 438;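 active means inhibition above 20% together with a positive visual image hit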;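 further: compound added about 3h40 before a 20 min TNFalpha stimulation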;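 on inhibition: signal is the nuclear over cytoplasmic p65 intensity ratio per well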); details: HUVEC TNFa-induced p65 nuclear translocation; cell count: measured here: nuclei count (cytotoxicity indicator), at 2.08 µM; inhibition: at 2 µM, stronger effect = higher value, 0% TNFa-plus-vehicle, 100% no-TNFa wells
[2] = inhibitors of mutant huntingtin aggregation, primary screen, imaging, exon1htt(103Q)mCFP cells, high-content imaging (AID 483;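 active means visual image review flags a hit and inhibition of aggregation exceeds 20%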;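 further: compound exposure lasted 3 days before fixation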;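 on nuclei count: percent of the per-plate median nuclei count of sample wells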); details: exon1htt(103Q)mCFP cell line, aggregate imaging, at 2 µM; inhibition of aggregation: stronger effect = higher value; nuclei count: measured here: cell count, toxicity
[3] = inhibitors of E-selectin induction by TNFa, primary screen, imaging, HUVEC, immunofluorescence, MLSMR starter and 10KST1 sets (AID 487;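 active means visually confirmed hit in the image check and inhibition above 20%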;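 on inhibition: signal is fraction of cell area covered by stained E-selectin grains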;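 on nuclei count: 100% = median nuclei count of all wells on the same plate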); details: HUVEC TNFalpha-induced E-selectin immunofluorescence imaging, at 2 µM; inhibition: stronger effect = higher value; nuclei count: measured here: cell number, toxicity
[4] = target: Voltage-gated potassium channel subunit beta-2 (Rattus norvegicus) (UniProt P62483); assay: KvBeta enzyme negative modulators, primary screen, biochemical, NADPH fluorescence (AID 622;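 active means fluorescence slope higher than the sample average by over 3 SD, cut at about -0.22 in these data, passing the limit was not always enough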;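 further: slope of raw intensity against log time taken from 70 to 1610 s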); details: recombinant KvBeta, 4-cyanobenzaldehyde reduction, at 10 µM, stronger effect = higher value
[5] = target: Voltage-gated potassium channel subunit beta-2 (Rattus norvegicus) (UniProt P62483); assay: KvBeta positive modulators, primary screen, biochemical, NADPH fluorescence (AID 623;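 active means NADPH fluorescence slope more negative than the mean of all samples by about 3 SD, 99.7% confidence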;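 further: fluorescence intensity change per second fitted from 20 to 320 s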); details: Recombinant KvBeta, NADPH fluorescence decrease slope, 10 min; at 10 µM; stronger effect = lower value
[6] = target: Alpha-2C adrenergic receptor (Homo sapiens) (UniProt P18825); assay: modulators of alpha2C/GIRK thallium flux, primary screen, cell-based, HEK293 alpha2C/GIRK1/2 (AID 624;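 active means fluorescence slope after compound addition differing from the mean of all screened samples at 99.7% confidence, in either direction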;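 further: slope of fluorescence ratio to pre-addition baseline per second over 15 to 24 s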); details: thallium flux BTC fluorescence, at 10 µM, actives lie on both sides
[7] = inhibitors of Sendai virus-induced IRF3 signaling, primary screen, TLR/RLR signaling modifier project, cell-based, Sendai virus stimulus, luciferase, 10K MLSCN set (AID 602276;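 active means inhibition at or above 50% at 10 µM; inactive means inhibition below 50%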;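 further: firefly luciferase from ISG56 promoter only with Renilla not read in this screen; 0% = Sendai virus plus DMSO and 100% = medium plus DMSO without virus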); details: HEK293 RL24 IRF3 luciferase reporter, at 10 µM, stronger effect = higher value
[8] = inhibitors of poly I:C-induced TLR3 signaling, primary screen, cell-based, poly I:C stimulus, luciferase, 10K MLSCN set (AID 602277); details: HEK293-TLR3 RL24 IRF3 luciferase reporter, at 10 µM, stronger effect = higher value

Chain of Voltage-gated potassium channel subunit beta-2 (Rattus norvegicus) (P62483 whole entry, looked up): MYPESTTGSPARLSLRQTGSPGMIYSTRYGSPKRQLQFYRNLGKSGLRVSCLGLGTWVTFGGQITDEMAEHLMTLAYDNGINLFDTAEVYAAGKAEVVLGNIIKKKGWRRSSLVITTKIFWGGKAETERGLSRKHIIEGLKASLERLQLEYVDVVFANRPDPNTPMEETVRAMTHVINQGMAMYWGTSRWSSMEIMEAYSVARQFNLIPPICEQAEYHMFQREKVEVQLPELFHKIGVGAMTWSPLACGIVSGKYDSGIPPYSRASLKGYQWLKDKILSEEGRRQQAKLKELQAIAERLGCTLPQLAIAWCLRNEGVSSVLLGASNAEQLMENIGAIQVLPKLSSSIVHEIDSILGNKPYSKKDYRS
Chain of Alpha-2C adrenergic receptor (Homo sapiens) (P18825 whole entry, looked up): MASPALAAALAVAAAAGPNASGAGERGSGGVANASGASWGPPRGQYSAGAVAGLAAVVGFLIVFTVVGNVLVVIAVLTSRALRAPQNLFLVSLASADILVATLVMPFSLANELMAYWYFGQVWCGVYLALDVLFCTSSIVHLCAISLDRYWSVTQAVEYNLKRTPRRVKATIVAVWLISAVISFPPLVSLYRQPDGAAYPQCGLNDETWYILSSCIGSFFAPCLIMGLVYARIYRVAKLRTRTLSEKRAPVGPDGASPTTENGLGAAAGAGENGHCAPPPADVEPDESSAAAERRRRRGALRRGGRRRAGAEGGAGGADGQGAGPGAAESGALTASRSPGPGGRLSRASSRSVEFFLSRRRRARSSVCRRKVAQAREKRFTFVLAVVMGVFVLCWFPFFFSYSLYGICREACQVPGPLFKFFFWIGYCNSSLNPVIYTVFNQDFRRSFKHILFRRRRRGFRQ

Structure (SMILES) | cell count [1] | inhibition [1] | inhibition of aggregation [2] | nuclei count [2] [%] | inhibition [3] | nuclei count [3] [%] | fluorescence slope [4] | NADPH fluorescence slope [5] | slope [6] | inhibition [7] | inhibition [8]
Nn1cnnc1SCC(=O)Nc1ccc2c(c1)OCCO2 | 553 | 7.2% (inactive) | -23.3% (inactive) | 96 | -74.7% (inactive) | 208 | -0.351 (inactive) | -8.3e-06 (inactive) | 0.00546 (inactive) | 1.38% (inactive) | -17% (inactive)
COCCN(Cc1cc2cccc(C)c2[nH]c1=O)C(=O)c1ccccc1 | 298 | -22.3% (inactive) | 3.6% (inactive) | 91.8 | -23.9% (inactive) | 124 | -0.372 (inactive) | -5.9e-05 (inactive) | 0.00564 (inactive) | 7.15% (inactive) | 16.3% (inactive)
Cn1cccc1Cc1nnc(SCC(=O)N2CCOCC2)n1-c1ccc(F)cc1 | 585 | 5.8% (inactive) | 26.9% (inactive) | 89.6 | 55.7% (active) | 96.2 | -0.527 (inactive) | -3.5e-05 (inactive) | 0.00693 (inactive) | 12.2% (inactive) | 28.3% (inactive)
CSc1ccc(-c2nc(CSCC(=O)N3CCOCC3)c(C)o2)cc1 | 243 | 2.7% (inactive) | -6% (inactive) | 89.5 | -16.1% (inactive) | 101 | -0.523 (inactive) | -5.8e-05 (inactive) | 0.00525 (inactive) | -23.3% (inactive) | -88.4% (inactive)
O=C(Nc1ccccc1)c1cnc2n(c1=O)CCS2 | 734 | -18.7% (inactive) | 11.2% (inactive) | 106 | -25.4% (inactive) | 121 | -0.517 (inactive) | -3.2e-05 (inactive) | 0.0079 (inactive) | -16.4% (inactive) | -44.7% (inactive)
CCCCCn1c(N2CCN(Cc3ccccc3)CC2)nc2c1c(=O)[nH]c(=O)n2C | 675 | 1.9% (inactive) | -11.5% (inactive) | 101 | -13.6% (inactive) | 107 | -0.625 (inactive) | -2.8e-05 (inactive) | 0.0038 (inactive) | 14.2% (inactive) | 16.8% (inactive)
Nc1nc(Nc2cccc3ccccc23)nc(C2CCCC2=O)n1 (stereo not drawn) | 349 | 1.8% (inactive) | -7% (inactive) | 97.3 | -38.8% (inactive) | 109 | -0.312 (inactive) | -7e-05 (inactive) | 0.00598 (inactive) | 4.53% (inactive) | 13.8% (inactive)
O=S(=O)(Cc1ccccc1)N1CCCCCC1 | 451 | 5.2% (inactive) | -1% (inactive) | 91 | -42.3% (inactive) | 103 | -0.497 (inactive) | -5.8e-05 (inactive) | 0.00613 (inactive) | -4.29% (inactive) | 4.76% (inactive)
O=C(NCc1cccnc1)c1ccccn1 | 354 | -11% (inactive) | -7.8% (inactive) | 113 | -18.1% (inactive) | 108 | -0.466 (inactive) | -4.5e-06 (inactive) | 0.00661 (inactive) | 3.99% (inactive) | -3.56% (inactive)
COc1ccc(CNc2ccc(C(=O)O)cc2)cc1 | 511 | -28.3% (inactive) | -17.2% (inactive) | 116 | -61% (inactive) | 107 | -0.513 (inactive) | -3.9e-05 (inactive) | 0.00575 (inactive) | -4.3% (inactive) | -15.8% (inactive)
CCCN1C2CCCC1CC(NC(=O)c1ccccc1F)C2 (stereo not drawn) | 461 | 6% (inactive) | -1.6% (inactive) | 115 | 14.8% (inactive) | 101 | -0.515 (inactive) | -4.7e-05 (inactive) | 0.00485 (inactive) | 10.6% (inactive) | 17.7% (inactive)
CC1CCN(C(=O)CSc2nnc(Cc3cc(=O)[nH]c(=O)[nH]3)n2-c2ccc(Cl)cc2)CC1 | 713 | -6.3% (inactive) | 14.9% (inactive) | 87.4 | 1.4% (inactive) | 105 | -0.602 (inactive) | -8.2e-06 (inactive) | 0.00679 (inactive) | -3.8% (inactive) | 16.5% (inactive)
CC(=O)OC(C(=O)NC1CCCCC1)c1ccncc1 (stereo not drawn) | 614 | -8.1% (inactive) | -3.6% (inactive) | 105 | -147% (inactive) | 107 | -0.498 (inactive) | -3e-05 (inactive) | 0.00464 (inactive) | 8.21% (inactive) | 13.3% (inactive)
CCCCn1c(NC(=O)CC)c(C#N)c2nc3ccccc3nc21 | 273 | -0.9% (inactive) | 31.7% (inactive) | 80.6 | 45.9% (inactive) | 64.7 | -0.0219 (inactive) | -1.3e-05 (inactive) | 0.00421 (inactive) | 16.1% (inactive) | 9.45% (inactive)
Cc1cc(C(F)(F)F)nc(NCc2cccnc2)n1 | 597 | -31.3% (inactive) | -19.1% (inactive) | 97.7 | -79.3% (inactive) | 120 | -0.529 (inactive) | 1.9e-05 (inactive) | 0.00686 (inactive) | -7.81% (inactive) | -18.3% (inactive)
CCc1ccccc1-n1c(SCC(=O)N2CCCC2)nnc1-c1ccccn1 | 484 | 2.5% (inactive) | -5.8% (inactive) | 116 | -11.2% (inactive) | 104 | -0.524 (inactive) | 5e-05 (inactive) | 0.00548 (inactive) | -2.19% (inactive) | 4.38% (inactive)
COc1ccc(OCC(O)Cn2c(Br)nc3c2c(=O)[nH]c(=O)n3C)cc1 (stereo not drawn) | 221 | 2.4% (inactive) | 15.5% (inactive) | 74.9 | -39.9% (inactive) | 155 | -0.6 (inactive) | -3.5e-05 (inactive) | 0.00397 (inactive) | 35% (inactive) | 27.6% (inactive)
O=C(O)c1c(Cl)c(Cl)c(Cl)c(Cl)c1C(=O)N1CCOCC1 | 530 | -10.7% (inactive) | -17.6% (inactive) | 112 | 12.7% (inactive) | 112 | -0.618 (inactive) | -3.3e-05 (inactive) | 0.00588 (inactive) | 7.47% (inactive) | 5.92% (inactive)
Cc1ccc(C(=O)CSc2n[nH]c(-c3ccco3)n2)cc1C | 397 | 0.7% (inactive) | -8.3% (inactive) | 113 | 11.3% (inactive) | 106 | -0.479 (inactive) | 1.8e-05 (inactive) | 0.00302 (inactive) | 0.966% (inactive) | 10.8% (inactive)
CCc1[nH]nc2c1C(c1ccncc1)C(C#N)=C(N)O2 (stereo not drawn) | 355 | 2.9% (inactive) | -6% (inactive) | 109 | -29.1% (inactive) | 123 | -0.507 (inactive) | -3.3e-05 (inactive) | 0.00643 (inactive) | -2.35% (inactive) | 3.94% (inactive)
N#CCCCCn1c(-c2cncs2)nc2ccccc21 | 431 | 14.1% (inactive) | 3.5% (inactive) | 101 | 22.2% (inactive) | 107 | -0.385 (inactive) | -4.5e-05 (inactive) | 0.00375 (inactive) | 14.5% (inactive) | 15.9% (inactive)
Cc1cccc(N2C(=O)CC(N3CCN(c4cccc(C(F)(F)F)c4)CC3)C2=O)c1 (stereo not drawn) | 593 | -7.2% (inactive) | 3.8% (inactive) | 126 | -13.6% (inactive) | 119 | -0.386 (inactive) | 8.5e-06 (inactive) | 0.00436 (inactive) | 10.3% (inactive) | 36.4% (inactive)
O=C(O)c1ccc2c(c1)C(=O)N(c1ccc(Cl)cn1)C2=O | 675 | -4.5% (inactive) | 14.8% (inactive) | 84.8 | -72% (inactive) | 131 | -0.55 (inactive) | -2.8e-05 (inactive) | 0.00724 (inactive) | 10.9% (inactive) | 29.8% (inactive)
CCCCn1c(CN2CCN(c3ccccc3)CC2)nc2c1c(=O)n(C)c(=O)n2C | 702 | -11.5% (inactive) | -3.7% (inactive) | 90.6 | -17.7% (inactive) | 117 | -0.542 (inactive) | -4.7e-05 (inactive) | 0.00817 (inactive) | 1.46% (inactive) | -8.66% (inactive)
O=S(=O)(c1ccc(Oc2ccc(-c3nnco3)cc2)nc1)N1CCC(Cc2ccccc2)CC1 | 396 | -10.6% (inactive) | -26.7% (inactive) | 102 | -1% (inactive) | 108 | -0.508 (inactive) | -5e-05 (inactive) | 0.00554 (inactive) | 1.05% (inactive) | 5.84% (inactive)
COc1ccc(CCNC(=O)CSCc2n[nH]c(=O)[nH]2)cc1OC | 330 | 1.6% (inactive) | -15.4% (inactive) | 99.5 | -97.5% (inactive) | 131 | -0.476 (inactive) | -3.9e-05 (inactive) | 0.00502 (inactive) | 19.2% (inactive) | 24.3% (inactive)
O=C(Nc1ncc2c(n1)CC(c1ccccc1)CC2=O)c1ccco1 (stereo not drawn) | 572 | -8.6% (inactive) | -5.3% (inactive) | 99.5 | -3.8% (inactive) | 86 | -0.534 (inactive) | -5.7e-06 (inactive) | 0.00546 (inactive) | 9.1% (inactive) | 9.67% (inactive)
N#Cc1ccccc1Cn1c(=O)n(Cc2ccc(C(=O)NCc3ccco3)cc2)c(=O)c2ccccc21 | 689 | -11.4% (inactive) | -4.5% (inactive) | 83.9 | -47.4% (inactive) | 92.1 | -0.5 (inactive) | 2e-05 (inactive) | 0.00719 (inactive) | 1.35% (inactive) | -0.0219% (inactive)
